Hits are enriched below; roughly 31% of the tested compounds scored in any of these assays.
CYP2C19 inhib: blocks human cytochrome P450 2C19 | CYP2C19 Supersomes, luciferin-H EGE luminescence, 30 min | inhibition, % at 5 µM | 96,000 compounds, 21% hits | AID 778;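 active means CYP2C19 inhibition above a set limit at 5 µM in the primary screen, cut at about 50% in these data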;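 further: plate controls were negative control wells for no effect and 2.5 mM tranylcypromine positive control for full effect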
Target sequence (P33261 whole entry, looked up): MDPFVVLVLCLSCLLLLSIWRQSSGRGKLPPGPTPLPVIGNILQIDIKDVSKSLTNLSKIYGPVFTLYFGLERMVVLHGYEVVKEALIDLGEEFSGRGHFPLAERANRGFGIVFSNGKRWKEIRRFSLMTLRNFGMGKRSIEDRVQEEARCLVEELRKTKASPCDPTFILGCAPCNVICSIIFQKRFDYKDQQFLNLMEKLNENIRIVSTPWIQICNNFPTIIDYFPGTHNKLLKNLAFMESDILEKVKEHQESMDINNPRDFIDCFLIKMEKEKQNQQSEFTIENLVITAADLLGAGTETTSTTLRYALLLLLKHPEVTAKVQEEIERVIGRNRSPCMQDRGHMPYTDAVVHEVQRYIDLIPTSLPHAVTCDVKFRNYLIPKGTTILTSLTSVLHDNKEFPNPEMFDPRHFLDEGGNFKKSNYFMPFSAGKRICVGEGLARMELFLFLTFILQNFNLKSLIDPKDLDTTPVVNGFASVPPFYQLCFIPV
CYP2C9 inhib: human CYP2C9 inhibition; P11712; CYP2C9 Supersomes, luciferin-H conversion, luminescence; AID 777; inhibition, % at 5 µM; 96,000 compounds, 20% hits;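 active means blocking of liver enzyme CYP2C9 beyond about 50% at 5 µM, limit read from the data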
PLAP act: activators of human placental alkaline phosphatase; P05187; purified PLAP enzyme, luminescent substrate read-out; active compounds read high; activation fold at 20 µM; 96,000 compounds, 1.2% hits; AID 696; in the data active means activation fold above about 2
CYP2C19 act: activators of human cytochrome P450 2C19. AID 1025. 96,000 tested, under 10 active. recombinant CYP2C19, luciferin-H EGE luminescence; active compounds read high; 0 = fully inhibited enzyme, 1 = untreated enzyme. activation factor at 5 µM. P33261;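 active means activation factor of at least 2 at 5 µM in the primary screen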;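 further: 0 = wells with 2.5 mM tranylcypromine and 1 = vehicle-only wells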
CYP2C9 activ: CYP2C9 (human) activation; 96,000 compounds, 1.4% hits; AID 1024; P11712; recombinant CYP2C9, luciferin-H conversion, luminescence; active compounds read high; factor 1 = untreated enzyme, 0 = blocked; activation factor at 5 µM;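 active means activation factor of 2 or more for CYP2C9 at a 5 µM dose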;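 further: 0 = sulfaphenazole-blocked wells and 1 = vehicle-only wells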
* hit, by the source's call.

SMILES	CYP2C19 inhib	CYP2C9 inhib	PLAP act	CYP2C19 act	CYP2C9 activ
Cc1cc(N2CC34C=CC(O3)C(C(=O)O)C4C2=O)no1 (stereo not given)	-10.9	-25.4	1.1	1.1	1.3
CCOC(=O)c1c(C)nc2sc3c(=O)n(-c4ccc(C(C)=O)cc4)cnc3c2c1-c1ccc(Cl)cc1	93.8*	87.9*	1.7	0.1	0.1
Cc1cc(-c2ccccc2)nc(SCC(=O)c2cccc([N+](=O)[O-])c2)n1	43.5	68.1*	0.9	0.6	0.3
Cc1cc(-c2nnc(SCC(=O)N3C(C)CCCC3C)o2)no1 (stereo not given)	56.0*	30.5	1	0.4	0.7
CC(=O)C1=C(C)NC(SCC(N)=O)=C(C#N)C1C (stereo not given)	-25.8	-30.6	0.8	1.3	1.3
CCCC(=O)Nc1ccccc1NC(=O)C1CCCCC1	1.9	4.0	0.9	1	1
CC(C)NC(=O)C1CCCN(S(=O)(=O)c2ccc(-n3cnnn3)cc2)C1 (stereo not given)	13.1	50.7*	0.9	0.9	0.5
O=C(Cc1c(C(=O)O)[nH]c2ccc(Cl)cc12)Nc1ccc2c(c1)OCCO2	4.8	47.2	1.2	1	0.5
CC(C)Sc1nc2sc(-c3ccccc3)cc2c(=O)n1N	27.3	32.3	1.1	0.7	0.7
CCOC(=O)CSc1nnnn1-c1cc(OC)ccc1OC	71.3*	64.9*	1	0.3	0.4
Cc1nc(C)c(C(=O)C2=C(O)C(=O)N(CCCN(C)C)C2c2ccco2)s1 (stereo not given)	6.8	28.1	1	0.9	0.7
CCOC(=O)c1cccc(NC(=O)CSc2nnc(COc3ccc(Cl)cc3)o2)c1	5.4	34.3	0.8	0.9	0.7
CN(C)c1cccc(C(=O)OCc2cc(=O)oc3cc(O)ccc23)c1	57.4*	78.8*	1.6	0.4	0.2
Cc1ccc(C)c(S(=O)(=O)c2c(N)n(/N=C/c3ccco3)c3nc4ccccc4nc23)c1	63.0*	85.7*	1.5	0.4	0.1
C=CCOC(=O)CCC(=O)Nc1cccc2ccccc12	80.3*	13.4	0.9	0.2	0.9
O=C(NCCCn1ccnc1)c1cn(-c2ccccc2)nc1-c1ccc(F)cc1	95.7*	99.6*	2.3*	0	0
c1csc(-c2noc(COc3ccc4c(c3)CCCC4)n2)c1	10.0	12.3	1	0.9	0.9
O=C(Cn1[nH]c(=O)c2ccccc2c1=O)NC1CCCCCC1	24.9	0.6	0.7	0.8	1
CCOc1ccc(C(=O)OCC(=O)NCc2ccco2)cc1OCC	69.6*	-5.9	1.7	0.3	1.1
Cn1nnnc1SCC(=O)NC(=O)NCc1ccccc1	-2.0	-10.6	1.2	1	1.1
CCOC(=O)c1cnc(Nc2nc3ccccc3o2)nc1CN1CCN(C)CC1	4.5	-4.7	2*	1	1
CC(C)n1c(C(=O)OCC(=O)NCc2ccc3c(c2)OCO3)cc2sccc21	41.8	86.2*	1	0.6	0.1
O=c1[nH]c2cccnc2n1Cc1ccco1	-16.7	-14.0	1.3	1.2	1.1
CCOC(=O)c1cnc2c(C(=O)OC)cccc2c1NCCN1CCOCC1	6.7	7.1	1.5	0.9	0.9
CC(C)N=C(Nc1ccccc1)c1cccnc1	6.2	-38.0	0.9	0.9	1.4
SMILES	CYP2C19 inhib	CYP2C9 inhib	PLAP act	CYP2C19 act	CYP2C9 activ
Cc1ccc2cc(C#N)c(NCc3ccco3)nc2c1	39.8	45.3	0.8	0.6	0.5
CC1(C)CC(=O)c2c(O)cc(OCc3ccc([N+](=O)[O-])cc3)cc2O1	-4.1	2.9	1	1	1
COc1ccc(CCCc2nnc(SCC(=O)Nc3ccc(C)c(C)c3)o2)cc1	26.2	10.0	0.9	0.7	0.9
O=C(Nc1ccc2c(c1)OCCO2)C1CCCN(S(=O)(=O)c2cnc[nH]2)C1 (stereo not given)	14.2	62.2*	1.1	0.9	0.4
Cc1ccc(C(C)NC(=O)c2cc(C)oc2C)cc1 (stereo not given)	76.8*	48.7	1	0.2	0.5
COC(=O)c1ccccc1NC(=O)CN1CCC(NC(=O)c2ccccc2C)CC1	82.4*	53.9*	1.4	0.2	0.5
CCc1nnc(NC(=O)CSc2nnc(-c3ccoc3C)n2-c2cccc(C)c2)s1	37.1	53.7*	1.4	0.6	0.5
CCCCNC(=O)Nc1ccc(Br)cn1	81.9*	51.5*	1	0.2	0.5
c1ccc(-c2nnc(SCc3nnc(-c4cccs4)o3)o2)cc1	34.1	30.6	0.9	0.7	0.7

Screening data from PubChem BioAssay.
